Data taken from PMC7862700, “An all-to-all approach to the identification of sequence-specific readers for epigenetic DNA modifications on cytosine”.

Legend:
Assay in all cases: DAPPL (digital affinity profiling via proximity ligation, sequencing); 10 mM Tris-HCl pH 7.5, 50 mM NaCl, 1 mM DTT, 4% glycerol, room temperature, 30 min; GST-TFs on glutathione beads, 16-mer random dsDNA library, 0.1% formaldehyde crosslink after washing; high values mean tight binding
[1] = biological target: T1, FLI1 (Homo sapiens, UniProt Q01543 1-452); conditions: protein: recombinant; tags: N-terminal GST; dsDNA, one strand shown
T1 sequence: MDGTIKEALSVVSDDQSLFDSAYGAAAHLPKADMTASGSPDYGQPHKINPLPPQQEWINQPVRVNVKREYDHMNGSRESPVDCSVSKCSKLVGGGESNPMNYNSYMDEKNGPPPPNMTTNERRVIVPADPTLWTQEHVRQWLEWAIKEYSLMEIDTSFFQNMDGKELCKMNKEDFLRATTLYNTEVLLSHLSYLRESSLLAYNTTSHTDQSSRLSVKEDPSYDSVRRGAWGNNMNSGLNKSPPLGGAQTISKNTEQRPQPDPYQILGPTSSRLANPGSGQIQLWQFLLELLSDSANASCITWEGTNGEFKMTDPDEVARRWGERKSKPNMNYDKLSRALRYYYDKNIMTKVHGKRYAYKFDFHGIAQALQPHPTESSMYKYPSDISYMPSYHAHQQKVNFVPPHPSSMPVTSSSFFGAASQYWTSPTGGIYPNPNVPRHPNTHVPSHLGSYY
Outline: (§1)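 In yeast, human transcription factors were expressed with a GST fusion, then pulled down on glutathione beads and given DNA barcodes. Pooled with a tag-only sample, they were exposed to 200 nmole of a 16-mer random double-stranded DNA library (Tris/NaCl/DTT/glycerol buffer, room temperature, 30 min), washed, crosslinked with 0.1% formaldehyde, proximity-ligated using BsaI/T4 ligase for 1 h at 37 °C, PCR-amplified and read on an Illumina NextSeq500. Each hexamer's frequency of reads for a factor, divided by the matching frequency for the tag-only sample, gives the binding signal.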

[2] = biological target: T2, ELK1 (Homo sapiens, UniProt P19419 1-428); conditions: protein: recombinant; tags: N-terminal GST; dsDNA, one strand shown
T2 sequence: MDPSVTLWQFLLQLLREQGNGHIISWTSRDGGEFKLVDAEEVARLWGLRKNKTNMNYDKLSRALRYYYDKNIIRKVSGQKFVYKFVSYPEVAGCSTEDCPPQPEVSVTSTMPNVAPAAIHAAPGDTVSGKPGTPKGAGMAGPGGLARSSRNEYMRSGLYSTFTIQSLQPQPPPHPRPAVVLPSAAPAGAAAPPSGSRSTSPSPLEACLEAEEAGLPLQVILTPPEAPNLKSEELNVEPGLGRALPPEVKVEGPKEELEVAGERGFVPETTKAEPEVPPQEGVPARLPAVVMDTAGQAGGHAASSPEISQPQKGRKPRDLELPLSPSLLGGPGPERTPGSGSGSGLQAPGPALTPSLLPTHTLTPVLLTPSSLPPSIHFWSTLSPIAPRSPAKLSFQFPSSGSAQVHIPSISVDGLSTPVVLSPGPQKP
Outline: as §1

[3] = biological target: T3, GABPA (Homo sapiens, UniProt Q06546 1-454); conditions: protein: recombinant; tags: N-terminal GST; dsDNA, one strand shown
T3 sequence: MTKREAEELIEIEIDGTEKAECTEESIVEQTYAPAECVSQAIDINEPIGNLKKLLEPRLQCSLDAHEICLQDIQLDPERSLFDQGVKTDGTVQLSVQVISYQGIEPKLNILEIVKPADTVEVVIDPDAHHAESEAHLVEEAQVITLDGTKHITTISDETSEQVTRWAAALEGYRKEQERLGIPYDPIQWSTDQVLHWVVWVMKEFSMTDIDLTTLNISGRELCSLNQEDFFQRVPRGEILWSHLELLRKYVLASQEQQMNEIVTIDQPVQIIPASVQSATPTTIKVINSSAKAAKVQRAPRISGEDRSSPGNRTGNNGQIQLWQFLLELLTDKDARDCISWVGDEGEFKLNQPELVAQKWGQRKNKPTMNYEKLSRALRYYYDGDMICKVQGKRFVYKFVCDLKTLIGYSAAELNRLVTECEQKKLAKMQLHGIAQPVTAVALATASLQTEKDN
Outline: as §1

[4] = biological target: T4, ERG (Homo sapiens, UniProt P11308 1-479); conditions: protein: recombinant; tags: N-terminal GST; dsDNA, one strand shown
T4 sequence: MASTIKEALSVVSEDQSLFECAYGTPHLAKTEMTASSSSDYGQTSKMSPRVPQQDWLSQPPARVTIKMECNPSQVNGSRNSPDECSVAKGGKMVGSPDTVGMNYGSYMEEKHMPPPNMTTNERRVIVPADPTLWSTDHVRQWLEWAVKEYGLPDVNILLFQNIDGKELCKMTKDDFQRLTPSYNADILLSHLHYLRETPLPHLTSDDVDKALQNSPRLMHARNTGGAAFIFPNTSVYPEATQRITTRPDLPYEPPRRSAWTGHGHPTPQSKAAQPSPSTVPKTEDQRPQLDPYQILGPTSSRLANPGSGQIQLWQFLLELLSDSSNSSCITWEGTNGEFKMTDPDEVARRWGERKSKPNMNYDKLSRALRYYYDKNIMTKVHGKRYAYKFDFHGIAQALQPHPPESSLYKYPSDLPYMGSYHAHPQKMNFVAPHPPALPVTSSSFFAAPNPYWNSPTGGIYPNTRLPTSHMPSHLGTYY
Outline: as §1

[5] = biological target: ELF1 (Homo sapiens, UniProt P32519 1-619); conditions: protein: recombinant; tags: N-terminal GST; dsDNA, one strand shown
Outline: as §1

[6] = biological target: T5, EHF (Homo sapiens, UniProt Q9NZC4 1-300); conditions: protein: recombinant; tags: N-terminal GST; dsDNA, one strand shown
T5 sequence: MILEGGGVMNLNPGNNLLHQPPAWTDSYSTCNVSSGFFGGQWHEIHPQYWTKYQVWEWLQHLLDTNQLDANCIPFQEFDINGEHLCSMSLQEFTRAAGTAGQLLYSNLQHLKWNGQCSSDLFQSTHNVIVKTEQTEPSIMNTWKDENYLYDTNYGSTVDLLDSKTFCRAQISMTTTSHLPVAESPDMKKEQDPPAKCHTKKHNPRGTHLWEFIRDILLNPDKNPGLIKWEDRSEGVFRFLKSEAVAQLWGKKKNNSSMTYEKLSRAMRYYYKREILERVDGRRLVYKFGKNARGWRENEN
Outline: as §1

[7] = biological target: SPI1 (Homo sapiens, UniProt P17947 1-270); conditions: protein: recombinant; tags: N-terminal GST; dsDNA, one strand shown
Outline: as §1

[8] = biological target: SPIB (Homo sapiens, UniProt Q01892 1-262); conditions: protein: recombinant; tags: N-terminal GST; dsDNA, one strand shown
Outline: as §1

[9] = biological target: T6, ELK3 (Homo sapiens, UniProt P41970 1-407); conditions: protein: recombinant; tags: N-terminal GST; dsDNA, one strand shown
T6 sequence: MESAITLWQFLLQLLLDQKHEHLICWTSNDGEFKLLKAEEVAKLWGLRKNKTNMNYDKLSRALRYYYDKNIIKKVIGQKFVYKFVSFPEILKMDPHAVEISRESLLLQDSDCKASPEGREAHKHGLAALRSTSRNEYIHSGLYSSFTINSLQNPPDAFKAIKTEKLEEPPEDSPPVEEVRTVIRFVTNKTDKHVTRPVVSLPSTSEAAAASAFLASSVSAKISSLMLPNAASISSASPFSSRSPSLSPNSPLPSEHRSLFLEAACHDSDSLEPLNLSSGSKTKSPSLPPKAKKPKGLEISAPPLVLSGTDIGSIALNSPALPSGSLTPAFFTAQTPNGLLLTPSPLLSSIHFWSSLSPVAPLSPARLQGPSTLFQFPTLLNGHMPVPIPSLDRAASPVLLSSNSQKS
Outline: as §1

[10] = biological target: T7, FEV (Homo sapiens, UniProt Q99581 1-238); conditions: protein: recombinant; tags: N-terminal GST; dsDNA, one strand shown
T7 sequence: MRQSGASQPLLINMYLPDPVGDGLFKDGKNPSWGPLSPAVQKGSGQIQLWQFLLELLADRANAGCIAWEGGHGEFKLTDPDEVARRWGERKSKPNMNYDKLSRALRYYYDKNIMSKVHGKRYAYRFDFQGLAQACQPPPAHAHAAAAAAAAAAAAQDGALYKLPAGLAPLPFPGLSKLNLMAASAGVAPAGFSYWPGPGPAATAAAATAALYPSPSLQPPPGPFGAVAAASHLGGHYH
Outline: as §1

[11] = biological target: ETV5 (Homo sapiens, UniProt P41161 1-510); conditions: protein: recombinant; tags: N-terminal GST; dsDNA, one strand shown
Outline: as §1

[12] = biological target: HSF1 (Homo sapiens, UniProt Q00613 1-529); conditions: protein: recombinant; tags: N-terminal GST; chain copies: 3; dsDNA, one strand shown
Outline: as §1

[13] = biological target: T8, SPIC (Homo sapiens, UniProt Q8N5J4 1-248); conditions: protein: recombinant; tags: N-terminal GST; dsDNA, one strand shown
T8 sequence: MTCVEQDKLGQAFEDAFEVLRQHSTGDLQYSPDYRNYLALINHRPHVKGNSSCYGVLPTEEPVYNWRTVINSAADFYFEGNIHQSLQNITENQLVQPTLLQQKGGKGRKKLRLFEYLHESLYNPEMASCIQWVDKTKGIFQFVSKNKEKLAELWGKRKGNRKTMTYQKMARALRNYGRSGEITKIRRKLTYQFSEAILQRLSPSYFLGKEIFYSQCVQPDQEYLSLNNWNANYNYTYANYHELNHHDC
Outline: as §1

[14] = biological target: ELF4 (Homo sapiens, UniProt Q99607 1-663); conditions: protein: recombinant; tags: N-terminal GST; dsDNA, one strand shown
Outline: as §1

[15] = biological target: T9, ELK4 (Homo sapiens, UniProt P28324-2 1-405); conditions: protein: recombinant; tags: N-terminal GST; dsDNA, one strand shown
T9 sequence: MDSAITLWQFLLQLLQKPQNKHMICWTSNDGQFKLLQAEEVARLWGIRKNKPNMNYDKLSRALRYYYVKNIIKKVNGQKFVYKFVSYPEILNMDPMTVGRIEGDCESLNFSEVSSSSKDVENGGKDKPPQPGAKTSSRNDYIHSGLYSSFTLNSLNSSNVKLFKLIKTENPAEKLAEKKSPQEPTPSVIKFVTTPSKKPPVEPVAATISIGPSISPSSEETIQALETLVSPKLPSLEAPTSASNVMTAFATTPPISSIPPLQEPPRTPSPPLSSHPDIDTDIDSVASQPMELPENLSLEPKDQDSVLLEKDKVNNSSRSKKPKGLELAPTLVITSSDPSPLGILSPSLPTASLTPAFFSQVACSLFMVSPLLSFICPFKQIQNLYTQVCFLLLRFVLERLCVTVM
Outline: as §1

[16] = biological target: T10, ETV2 (Homo sapiens, UniProt O00321 1-342); conditions: protein: recombinant; tags: N-terminal GST; dsDNA, one strand shown
T10 sequence: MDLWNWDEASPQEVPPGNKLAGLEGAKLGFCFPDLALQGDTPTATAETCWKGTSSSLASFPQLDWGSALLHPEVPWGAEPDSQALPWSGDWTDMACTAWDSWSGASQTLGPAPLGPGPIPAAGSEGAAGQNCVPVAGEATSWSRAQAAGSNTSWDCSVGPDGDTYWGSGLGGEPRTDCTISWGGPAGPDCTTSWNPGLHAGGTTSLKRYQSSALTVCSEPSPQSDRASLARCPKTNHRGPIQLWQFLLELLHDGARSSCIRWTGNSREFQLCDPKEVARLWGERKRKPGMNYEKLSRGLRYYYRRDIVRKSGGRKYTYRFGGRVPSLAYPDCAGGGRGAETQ
Outline: as §1

[17] = biological target: T11, ELF3 (Homo sapiens, UniProt P78545 1-371); conditions: protein: recombinant; tags: N-terminal GST; dsDNA, one strand shown
T11 sequence: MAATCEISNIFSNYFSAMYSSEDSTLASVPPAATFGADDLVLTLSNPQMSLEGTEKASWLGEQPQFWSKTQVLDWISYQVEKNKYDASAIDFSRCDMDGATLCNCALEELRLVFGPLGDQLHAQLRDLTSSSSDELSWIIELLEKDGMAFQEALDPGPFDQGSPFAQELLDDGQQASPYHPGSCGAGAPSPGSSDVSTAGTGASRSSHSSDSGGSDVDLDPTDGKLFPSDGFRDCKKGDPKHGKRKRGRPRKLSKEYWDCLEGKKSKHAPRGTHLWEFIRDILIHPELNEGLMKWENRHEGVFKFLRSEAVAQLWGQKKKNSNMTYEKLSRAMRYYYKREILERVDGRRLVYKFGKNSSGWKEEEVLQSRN
Outline: as §1

[18] = biological target: CRX (Homo sapiens, UniProt O43186 1-299); conditions: protein: recombinant; tags: N-terminal GST; dsDNA, one strand shown
Outline: as §1

[19] = biological target: ETV1 (Homo sapiens, UniProt P50549 1-477); conditions: protein: recombinant; tags: N-terminal GST; dsDNA, one strand shown
Outline: as §1

Sequence of SPIB (Q01892 whole entry): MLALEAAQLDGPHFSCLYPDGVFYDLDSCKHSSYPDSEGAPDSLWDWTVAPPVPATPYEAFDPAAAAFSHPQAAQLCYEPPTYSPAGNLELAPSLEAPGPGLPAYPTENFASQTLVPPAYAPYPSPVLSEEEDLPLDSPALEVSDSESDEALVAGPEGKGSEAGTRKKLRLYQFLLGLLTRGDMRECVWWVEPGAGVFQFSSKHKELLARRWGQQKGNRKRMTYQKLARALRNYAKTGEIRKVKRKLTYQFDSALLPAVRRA
Sequence of CRX (O43186 whole entry): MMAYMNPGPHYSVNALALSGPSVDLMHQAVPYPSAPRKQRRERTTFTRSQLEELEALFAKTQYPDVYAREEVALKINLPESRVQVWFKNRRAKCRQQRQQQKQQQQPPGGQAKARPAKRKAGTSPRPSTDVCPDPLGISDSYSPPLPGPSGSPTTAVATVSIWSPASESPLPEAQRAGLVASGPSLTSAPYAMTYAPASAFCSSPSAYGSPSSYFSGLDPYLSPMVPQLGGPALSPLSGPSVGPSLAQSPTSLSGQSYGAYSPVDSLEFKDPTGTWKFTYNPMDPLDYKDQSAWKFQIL
Sequence of ELF4 (Q99607 whole entry): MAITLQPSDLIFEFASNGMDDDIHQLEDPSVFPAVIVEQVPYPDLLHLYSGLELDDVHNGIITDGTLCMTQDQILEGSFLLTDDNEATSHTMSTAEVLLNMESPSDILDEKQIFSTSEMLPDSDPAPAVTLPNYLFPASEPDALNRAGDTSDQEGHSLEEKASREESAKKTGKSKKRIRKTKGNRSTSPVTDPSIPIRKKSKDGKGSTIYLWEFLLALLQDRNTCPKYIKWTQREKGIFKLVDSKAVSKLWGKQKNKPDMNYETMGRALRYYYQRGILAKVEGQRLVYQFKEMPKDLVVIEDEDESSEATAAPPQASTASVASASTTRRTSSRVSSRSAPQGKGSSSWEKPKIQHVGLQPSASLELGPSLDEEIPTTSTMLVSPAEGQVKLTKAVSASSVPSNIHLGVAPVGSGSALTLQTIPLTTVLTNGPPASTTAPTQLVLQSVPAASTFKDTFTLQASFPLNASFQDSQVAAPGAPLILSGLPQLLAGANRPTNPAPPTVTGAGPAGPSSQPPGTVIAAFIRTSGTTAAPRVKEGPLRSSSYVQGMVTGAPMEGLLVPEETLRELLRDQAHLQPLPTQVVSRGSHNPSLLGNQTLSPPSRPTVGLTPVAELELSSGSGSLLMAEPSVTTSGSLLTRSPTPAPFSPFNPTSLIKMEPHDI
Sequence of ELF1 (P32519 whole entry): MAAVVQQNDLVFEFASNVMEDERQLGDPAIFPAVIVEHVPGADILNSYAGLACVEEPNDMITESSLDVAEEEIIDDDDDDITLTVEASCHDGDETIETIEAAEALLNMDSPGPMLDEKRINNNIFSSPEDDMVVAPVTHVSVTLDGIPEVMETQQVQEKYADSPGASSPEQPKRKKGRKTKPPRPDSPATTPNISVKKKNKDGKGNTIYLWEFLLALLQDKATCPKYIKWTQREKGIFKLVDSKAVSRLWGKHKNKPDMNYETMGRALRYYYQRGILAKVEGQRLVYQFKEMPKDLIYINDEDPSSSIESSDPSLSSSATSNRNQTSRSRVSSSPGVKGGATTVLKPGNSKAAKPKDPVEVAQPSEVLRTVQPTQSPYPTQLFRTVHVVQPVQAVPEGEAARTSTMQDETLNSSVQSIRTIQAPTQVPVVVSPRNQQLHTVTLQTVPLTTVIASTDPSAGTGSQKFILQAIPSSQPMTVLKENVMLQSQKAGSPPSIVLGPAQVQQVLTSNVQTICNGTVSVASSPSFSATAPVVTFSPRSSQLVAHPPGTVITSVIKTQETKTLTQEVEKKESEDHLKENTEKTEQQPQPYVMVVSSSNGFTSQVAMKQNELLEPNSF
Sequence of ETV5 (P41161 whole entry): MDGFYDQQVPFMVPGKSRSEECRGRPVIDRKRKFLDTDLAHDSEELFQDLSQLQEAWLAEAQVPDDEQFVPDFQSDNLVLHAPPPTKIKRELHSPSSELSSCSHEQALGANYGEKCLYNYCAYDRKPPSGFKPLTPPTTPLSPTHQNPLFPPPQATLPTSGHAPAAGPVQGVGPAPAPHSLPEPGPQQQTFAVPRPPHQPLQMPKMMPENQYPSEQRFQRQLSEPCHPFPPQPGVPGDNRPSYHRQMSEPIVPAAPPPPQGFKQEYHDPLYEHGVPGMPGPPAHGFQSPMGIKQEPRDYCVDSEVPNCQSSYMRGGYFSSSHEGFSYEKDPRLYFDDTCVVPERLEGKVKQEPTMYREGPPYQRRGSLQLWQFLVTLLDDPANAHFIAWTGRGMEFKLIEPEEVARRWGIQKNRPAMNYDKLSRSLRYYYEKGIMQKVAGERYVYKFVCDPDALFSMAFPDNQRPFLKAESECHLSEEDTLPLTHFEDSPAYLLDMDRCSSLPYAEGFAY
Sequence of HSF1 (Q00613 whole entry): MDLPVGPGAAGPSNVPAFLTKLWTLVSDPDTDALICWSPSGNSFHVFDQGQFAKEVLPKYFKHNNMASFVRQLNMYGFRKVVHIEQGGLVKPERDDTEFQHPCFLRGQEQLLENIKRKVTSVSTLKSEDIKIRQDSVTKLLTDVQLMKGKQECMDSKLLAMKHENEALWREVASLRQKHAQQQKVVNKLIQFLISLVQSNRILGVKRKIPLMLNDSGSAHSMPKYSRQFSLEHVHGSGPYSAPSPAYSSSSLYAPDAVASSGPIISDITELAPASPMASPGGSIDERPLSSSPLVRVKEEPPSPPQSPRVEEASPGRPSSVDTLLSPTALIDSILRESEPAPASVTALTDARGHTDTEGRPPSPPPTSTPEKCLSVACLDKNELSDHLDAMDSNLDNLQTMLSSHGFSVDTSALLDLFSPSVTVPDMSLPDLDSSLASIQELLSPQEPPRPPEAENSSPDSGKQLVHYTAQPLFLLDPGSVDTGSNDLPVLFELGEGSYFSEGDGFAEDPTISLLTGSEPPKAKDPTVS
Sequence of ETV1 (P50549 whole entry): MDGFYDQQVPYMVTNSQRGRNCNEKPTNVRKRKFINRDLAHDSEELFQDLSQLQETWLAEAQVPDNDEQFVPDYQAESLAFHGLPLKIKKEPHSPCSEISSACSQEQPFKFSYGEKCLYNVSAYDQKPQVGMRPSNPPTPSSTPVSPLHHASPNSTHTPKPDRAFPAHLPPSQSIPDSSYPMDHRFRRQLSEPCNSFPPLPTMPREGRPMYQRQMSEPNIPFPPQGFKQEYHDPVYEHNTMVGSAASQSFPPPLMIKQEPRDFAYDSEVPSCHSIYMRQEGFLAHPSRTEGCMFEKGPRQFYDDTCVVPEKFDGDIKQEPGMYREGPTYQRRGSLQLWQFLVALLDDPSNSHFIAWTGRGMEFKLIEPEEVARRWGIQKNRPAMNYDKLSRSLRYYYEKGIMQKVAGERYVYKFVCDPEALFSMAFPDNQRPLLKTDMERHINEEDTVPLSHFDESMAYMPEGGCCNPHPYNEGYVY

Q: What does the source list for ATTTAT?
A: binding signal [1]: 1.41 fold enrichment (6-mer frequency, TF over GST control); binding signal [2]: 1.48 fold enrichment (6-mer frequency, TF over GST control); binding signal [3]: 1.35 fold enrichment (6-mer frequency, TF over GST control); binding signal [4]: 1.33 fold enrichment (6-mer frequency, TF over GST control); binding signal [5]: 1.32 fold enrichment (6-mer frequency, TF over GST control); binding signal [6]: 1.45 fold enrichment (6-mer frequency, TF over GST control); binding signal [7]: 1.43 fold enrichment (6-mer frequency, TF over GST control); binding signal [8]: 1.46 fold enrichment (6-mer frequency, TF over GST control); binding signal [9]: 1.49 fold enrichment (6-mer frequency, TF over GST control); binding signal [10]: 1.34 fold enrichment (6-mer frequency, TF over GST control); binding signal [11]: 1.41 fold enrichment (6-mer frequency, TF over GST control); binding signal [12]: 1.68 fold enrichment (6-mer frequency, TF over GST control); binding signal [13]: 1.49 fold enrichment (6-mer frequency, TF over GST control); binding signal [14]: 1.35 fold enrichment (6-mer frequency, TF over GST control); binding signal [15]: 1.53 fold enrichment (6-mer frequency, TF over GST control); binding signal [16]: 1.44 fold enrichment (6-mer frequency, TF over GST control); binding signal [17]: 1.46 fold enrichment (6-mer frequency, TF over GST control); binding signal [18]: 2.19 fold enrichment (6-mer frequency, TF over GST control); binding signal [19]: 1.43 fold enrichment (6-mer frequency, TF over GST control)
